Where “and” joins values, the source holds several entries; their conditions need not be identical. Equal values may be shown once. More than one record can exist for a structure, and the calls need not agree. Calls of active or inactive are those of the source. How the source made its calls: active means hit-call score of the fitted dose curve at least 0.9, where 1 is the maximum; inactive means score below 0.9.
Assay: BSK_SAg_PBMCCytotoxicity: PBMC Cytotoxicity Assessment in the BioMAP Diversity Plus: SAg Assay (AID 2283093);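 further: fitted both ways against DMSO so a hit may be loss or gain of signal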
Conditions: primary human HUVEC with PBMC
Protocol: BSK_SAg is a cell-based, multiplexed-readout assay that uses umbilical vein endothelium and peripheral blood mononuclear cells, a human vascular primary cell co-culture, with measurements taken at 24 hours after chemical dosing in a 96-well plate.BSK_SAg_PBMCCytotoxicity is an assay component measured in the BSK_SAg assay. It measures Alamar blue related to cell death using Alamar Blue Reduction technology.Data from the assay component BSK_SAg_PBMCCytotoxicity was analyzed into 1 assay endpoint. This assay endpoint, BSK_SAg_PBMCCytotoxicity, was analyzed with bidirectional fitting relative to DMSO as the negative control and baseline of activity. Using a type of viability reporter, gain or loss-of-signal activity can be used to understand changes in the viability. Furthermore, this assay endpoint can be referred to as a secondary readout, because this assay has produced multiple assay endpoints where this one serves a viability function. To generalize the intended target to other relatable targets, this assay endpoint is annotated to the cell cycle intended target family, where the subfamily is cytotoxicity.
The levels of cell surface (or secreted, indicated by the prefix "s") biomarker endpoints were measured by ELISA. Overt cytotoxicity to cells in confluent adherent cultures (all systems other than the BT system) was assessed by measuring total protein levels using sulforhodamine B (SRB) staining in parallel cultures at the time of biomarker measurements, indicated as SRB endpoints. For proliferation assays for adherent cell types, individual cell types are cultured at sub-confluence and relative cell numbers quantified by SRB staining at time points optimized for each system (48 h: 3C and CASM3C systems; 72 h: BT and HDF3CGF systems; 96 h: SAg system). SRB was performed by staining cells with 0.1% SRB after fixation with 10% TCA and reading wells at 560 nm.Viability and proliferation of PBMC (T cells) was quantified by Alamar Blue reduction for the SAg and BT systems. For PBMC viability (referred to as PBMC Cytotoxicity within the assay endpoint names), cells were plated (75,000/well in a 96-well plate) and then chemical samples added for 1 h before addition of activators, SEB and TSST-1 (20 ng/mL final concentration each). Cells were incubated for 90 h. Then, Alamar Blue (20 uL/well) (Invitrogen, Cat DAL1100) was added for 6 h, and the plates were read with a fluorescence microplate reader at 546/580 nm (excitation/emission). For PBMC proliferation, cells were plated and activated as above but incubated for only 16 h prior to addition of Alamar Blue. Plates were read after 6 h.

**Q.** Which outcome does the source give for `O=P(O)(O)OCCC(F)(F)C(F)(F)C(F)(F)C(F)(F)C(F)(F)C(F)(F)F` here?
**A.** The outcome was “inactive”.

**Q.** With `FC(F)(F)C(F)(F)C(F)(F)C(F)(F)CCI` as the compound, how does the outcome read?
**A.** Its outcome is “inactive”.

**Q.** What about the AC50 of the same compound?
**A.** Its AC50 is 41.9 µM (active).

**Q.** Which outcome does the source give for `CCCCOCCOCCOC(=O)CCCCC(=O)OCCOCCOCCCC` here?
**A.** Its outcome is “inactive”.

**Q.** Which outcome does the source give for `OCC(F)(F)C(F)(F)C(F)(F)F` here?
**A.** The outcome was “inactive”.

**Q.** For `O=S(=O)(O)C(F)(F)C(F)(F)C(F)(F)C(F)(F)C(F)(F)C(F)(F)C(F)(F)F`, which outcome is on record?
**A.** The outcome was “inactive”.

**Q.** Which outcome does the source give for `O=C(O)C(F)(F)C(F)(F)C(F)(F)C(F)(F)C(F)(F)C(F)(F)C(F)(F)C(F)(F)Cl` here?
**A.** Its outcome is “inactive”.

**Q.** For `CC(=O)Nc1ccc(N=Nc2cc(C)ccc2O)cc1`, which outcome is on record?
**A.** The outcome was “inactive”.

**Q.** What does the source list for `FC(F)(I)C(F)(F)C(F)(F)C(F)(F)I`?
**A.** outcome: inactive; AC50: 46.9 µM (active) and 50.1 µM (active)

**Q.** For `FC(F)(F)C(F)(F)C(F)(F)C(F)(F)C(F)(F)C(F)(F)CCS`, which outcome is on record?
**A.** The outcome was “inactive”.

**Q.** For `OCC(F)(F)C(F)(F)C(F)(F)C(F)(F)C(F)(F)C(F)F`, which outcome is on record?
**A.** The outcome was “inactive”.

**Q.** For `O[Si](c1ccccc1)(c1ccccc1)c1ccccc1`, which AC50 is on record?
**A.** Its AC50 is 30.5 µM (active).

**Q.** With `O=C(O)C(F)(F)C(F)(F)C(F)F` as the compound, how does the outcome read?
**A.** Its outcome is “inactive”.

**Q.** With `N=C(N)C(F)(F)C(F)(F)C(F)(F)C(F)(F)C(F)(F)C(F)(F)C(F)(F)F` as the compound, how does the AC50 read?
**A.** The AC50 was 45.9 µM (active) and 55.1 µM (active).

**Q.** With `FC(F)(Br)C(F)(F)C(F)(F)C(F)(F)C(F)(F)C(F)(F)Br` as the compound, how does the outcome read?
**A.** The outcome was “inactive”.

**Q.** For `CCc1ccc(C(c2ccc(CC)cc2)C(Cl)Cl)cc1`, which AC50 is on record?
**A.** Its AC50 is 14.5 µM (active).

**Q.** Which outcome does the source give for `CCc1c(Br)c(Br)c(Br)c(Br)c1Br` here?
**A.** Its outcome is “inactive”.

**Q.** With `FC(F)(F)C(F)(F)C(F)(F)C(F)(F)C(F)(F)CCI` as the compound, how does the outcome read?
**A.** Its outcome is “inactive”.

**Q.** For `O=C(O)C(F)(F)C(F)(F)OC(F)(F)F`, which outcome is on record?
**A.** Its outcome is “inactive”.

**Q.** With `CCCCCCCCC(F)(F)C(F)(F)C(F)(F)C(F)(F)C(F)(F)C(F)(F)F` as the compound, how does the outcome read?
**A.** The outcome was “inactive”.

**Q.** With `FC(F)(F)C(F)(F)C(F)(F)N(C(F)(F)C(F)(F)C(F)(F)F)C(F)(F)C(F)(F)C(F)(F)F` as the compound, how does the outcome read?
**A.** The outcome was “inactive”.

**Q.** For `FC(F)(F)C(F)(F)C(F)(F)C(F)(F)C(F)(F)C(F)(F)C(F)(F)C(F)(F)CCS`, which outcome is on record?
**A.** Its outcome is “inactive”.

**Q.** With `C=CC(=O)OCC(F)(F)C(F)(F)C(F)(F)C(F)(F)C(F)(F)C(F)(F)C(F)(F)F` as the compound, how does the outcome read?
**A.** The outcome was “inactive”.

**Q.** For `CCCCCCC(C)OC(=O)CCCCC(=O)OC(C)CCCCCC` (stereo not given), which outcome is on record?
**A.** Its outcome is “inactive”.

**Q.** Which outcome does the source give for `CS(C)(=O)=O` here?
**A.** Its outcome is “inactive”.

**Q.** Which outcome does the source give for `OCC(F)(F)C(F)(F)C(F)(F)C(F)(F)C(F)(F)C(F)(F)F` here?
**A.** Its outcome is “inactive”.

**Q.** With `C#C[C@]1(O)CC[C@H]2[C@@H]3CCc4cc(OC)ccc4[C@H]3CC[C@@]21C` as the compound, how does the AC50 read?
**A.** Its AC50 is 33.4 µM (active).

**Q.** For `CCCCNc1ccccc1`, which outcome is on record?
**A.** The outcome was “inactive”.

**Q.** For `C=CC/C=C/C/C=C/C/C=C/C`, which outcome is on record?
**A.** Its outcome is “inactive”.

**Q.** With `O=C(O)C(F)(F)C(F)(F)C(F)(F)C(F)(F)F` as the compound, how does the outcome read?
**A.** Its outcome is “inactive”.

**Q.** Which outcome does the source give for `CCO[Si](CCC(F)(F)C(F)(F)C(F)(F)C(F)(F)C(F)(F)C(F)(F)F)(OCC)OCC` here?
**A.** Its outcome is “inactive”.

**Q.** Which outcome does the source give for `O=C(O)C=C(C(F)(F)F)C(F)(F)F` here?
**A.** Its outcome is “inactive”.

**Q.** What does the source list for `CC(C)(C)C(=O)CC(=O)C(F)(F)C(F)(F)C(F)(F)F`?
**A.** AC50: 53.9 µM (active); outcome: inactive

**Q.** For `Oc1ccc(Nc2ccccc2)cc1`, which AC50 is on record?
**A.** The AC50 was 3.57 µM (active).

**Q.** For `OCCCC(F)(F)C(F)(F)C(F)(F)F`, which outcome is on record?
**A.** The outcome was “inactive”.

**Q.** For `CCCCCCCCCCCCCCCC[N+](C)(C)Cc1ccccc1`, which AC50 is on record?
**A.** Its AC50 is 1.17 µM (active).

**Q.** For `C=C(C)C(=O)OCC(F)(F)C(F)(F)C(F)(F)C(F)(F)C(F)(F)C(F)(F)C(F)(F)F`, which outcome is on record?
**A.** The outcome was “inactive”.

**Q.** Which outcome does the source give for `O=C(O)C(F)(F)C(F)(F)C(F)(F)C(F)(F)C(F)(F)C(F)(F)C(F)(F)C(F)(F)C(F)(F)C(F)(F)C(F)(F)C(F)(F)C(F)(F)F` here?
**A.** Its outcome is “inactive”.
